Experimental data: PubChem BioAssay AID720700 (The Scripps Research Institute Molecular Screening Center, 2013)
Hit rate of the full screen: of about 370,000 compounds, about 3,100 (0.84%) were called active. Only a selection was taken, and actives are over-represented in it overall. Values without a mark were called inactive. No stated cut-off is given here; in the data, active means inhibition above about 9.5%; inactive means the rest.

target: 1-phosphatidylinositol 4,5-bisphosphate phosphodiesterase gamma-1 (Homo sapiens) (UniProt P19174); experiment: blockers of human PLCG1 activity – biochemical, fluorescence, purified enzyme, primary screen (AID 720700); conditions: purified PLC-gamma1, fluorogenic substrate, at 12.2 µM, stronger effect = higher value
Sequence (P19174 whole entry, looked up): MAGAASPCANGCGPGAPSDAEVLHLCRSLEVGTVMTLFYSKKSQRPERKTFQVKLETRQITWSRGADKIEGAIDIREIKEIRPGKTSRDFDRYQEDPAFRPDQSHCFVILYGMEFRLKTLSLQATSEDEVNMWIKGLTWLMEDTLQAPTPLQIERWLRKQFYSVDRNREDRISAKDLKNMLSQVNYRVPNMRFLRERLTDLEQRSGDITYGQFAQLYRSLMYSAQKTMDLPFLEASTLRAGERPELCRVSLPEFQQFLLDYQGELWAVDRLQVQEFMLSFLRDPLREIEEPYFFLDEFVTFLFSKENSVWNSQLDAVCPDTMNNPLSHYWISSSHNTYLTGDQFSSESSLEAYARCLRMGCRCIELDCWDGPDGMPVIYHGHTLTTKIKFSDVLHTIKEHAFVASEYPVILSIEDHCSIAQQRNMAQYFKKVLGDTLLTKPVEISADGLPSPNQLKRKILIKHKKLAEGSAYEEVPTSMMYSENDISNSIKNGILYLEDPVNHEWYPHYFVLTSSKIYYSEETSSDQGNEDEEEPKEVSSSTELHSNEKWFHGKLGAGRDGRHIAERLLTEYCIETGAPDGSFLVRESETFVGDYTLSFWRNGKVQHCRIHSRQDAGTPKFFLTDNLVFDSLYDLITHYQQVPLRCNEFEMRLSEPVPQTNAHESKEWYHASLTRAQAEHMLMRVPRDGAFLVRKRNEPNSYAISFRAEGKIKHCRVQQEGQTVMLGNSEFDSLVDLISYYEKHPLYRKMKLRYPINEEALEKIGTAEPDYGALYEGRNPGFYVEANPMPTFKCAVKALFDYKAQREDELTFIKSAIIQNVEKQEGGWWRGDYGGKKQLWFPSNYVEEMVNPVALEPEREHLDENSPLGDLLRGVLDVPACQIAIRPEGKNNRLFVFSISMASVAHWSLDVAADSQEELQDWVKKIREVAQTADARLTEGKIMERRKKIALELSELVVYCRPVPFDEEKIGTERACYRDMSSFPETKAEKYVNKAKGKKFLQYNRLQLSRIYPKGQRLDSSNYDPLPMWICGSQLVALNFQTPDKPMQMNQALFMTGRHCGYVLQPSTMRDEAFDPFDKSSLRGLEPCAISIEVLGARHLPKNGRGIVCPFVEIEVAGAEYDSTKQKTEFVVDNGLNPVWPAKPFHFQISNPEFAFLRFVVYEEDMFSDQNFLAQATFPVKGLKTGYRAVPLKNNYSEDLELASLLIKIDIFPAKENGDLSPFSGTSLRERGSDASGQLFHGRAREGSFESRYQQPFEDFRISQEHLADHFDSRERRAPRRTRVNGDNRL

Structure (SMILES) | inhibition
CC(C)CNc1cccc2c1S(=O)(=O)N(Cc1cn(Cc3ccccc3C(F)(F)F)nn1)Cc1ccccc1O2 | -4.63%
CCOC(=O)C1CCN(C(=O)C(C)(C)NC(=O)Nc2ccc(F)c(F)c2)CC1 | 6.44%
C=C(C)C#CC(Cc1ccccc1)N(CC1CC1)/C(N)=N/C(=O)OCc1ccccc1 (stereo not given) | -163%
COc1ccc(C=C2CCC3C(CCCC34OCCO4)C2=O)cc1 (stereo not given) | 3.51%
CCN(C(=O)[C@@H](C1CC1)[C@@H](O)c1ccc2ccccc2c1)c1ccccc1 | 1.27%
CCOC(=O)N1CCN(C(=O)C[C@H]2C[C@@]3(C(=O)OC)C(=C[C@H](C(C)(C)C)O[C@@H]3C)N(Cc3ccc(Cl)cc3Cl)C2=O)CC1 | -0.28%
Cc1nc2ccc(NC(=O)c3cccc(S(=O)(=O)N4CCOCC4)c3)cc2s1 | 14% (active)
CCn1c(SCC(C)=O)nc2sc3c(c2c1=O)CCCC3 | 10.1% (active)
CC(C)Cn1cnc2c1c(=O)n(CC(O)c1ccccc1)c(=O)n2CC(C)C (stereo not given) | 16.4% (active)
O=[N+]([O-])c1cc(C(F)(F)F)ccc1NCCc1ccncc1 | -0.57%
COc1ccc(OC)c(C(=O)c2coc3ccc(O)c(CN4CCOCC4)c23)c1 | -8.55%
COc1cccc(CNC(=O)CNS(=O)(=O)c2ccc3nc(C)sc3c2)c1OC | 2.68%
COCCNC(=O)C(c1ccc(C)cc1)N(C(=O)CCC(=O)Nc1ccccn1)c1cccc(C)c1 (stereo not given) | 5.63%
CC(CCN1CCC(C(O)(c2ccccc2)c2ccccc2)CC1)Oc1ccc(C(F)(F)F)cc1 (stereo not given) | 6.64%
CC1(C(=O)NCc2ccccc2)CSCC(=O)N1CCCn1ccnc1 (stereo not given) | 0.21%
O=C(CSc1ncn[nH]1)Nc1ccnc2ccccc12 | 0.33%
CC(C)CNc1cccc2c1S(=O)(=O)N(Cc1cn(Cc3ccc(Cl)cc3)nn1)Cc1ccccc1O2 | -48.8%
CCOC(=O)[C@]12CCCCC/C=C\1N(Cc1ccc(OC)cc1)C(=O)[C@H]2CC(=O)NCCCN1CCCC1=O | 1.96%
COc1ccc(-n2c(COc3ccccc3)nnc2SCC(=O)Nc2ccc3c(c2)OCO3)cc1 | -1.32%
CCOC(=O)C(=O)N(Cc1ccccc1)c1ccccc1C(=O)Nc1cc(OC)ccc1OC | 2.22%
Cc1ccc(C(=O)C2CCN(CC(=O)NCCC(C)C)CC2)cc1 | -6.25%
O=C1N[C@H](Cc2c[nH]c3ccccc23)COC(=O)[C@H](Cc2ccc(F)cc2)C/C=C\C[C@H]1CC(=O)N(CCO)Cc1ccccc1 | 1.6%

Structure (SMILES) | inhibition
COC(=O)CC1CCc2cc(C)cc(C(CC(C)C)NC(=O)[C@H](CC(C)C)NC(=O)OCc3ccccc3)c2O1 (stereo not given in full) | -1.26%
O=C(NCc1ccccc1)[C@H]1CCCN1C(=O)[C@H]1CCCN1C(=O)c1cc(F)cc(F)c1 | 0.04%
C=CCn1c(SCn2nnc3ccccc3c2=O)nnc1-c1ccc(Cl)cc1 | 11.2% (active)
CCN(CC)C(=O)CC[C@@H]1CC[C@]2(CCCN(S(=O)(=O)C3CCCCC3)C2)O1 | -1.56%
Cc1ccccc1NC(=O)Cn1nnc(-c2ccccc2F)n1 | 0.94%
Cc1ccc(C2CC(c3cccc(NS(C)(=O)=O)c3)=NN2S(C)(=O)=O)cc1 (stereo not given) | 2.31%
COc1ccccc1CNC(=O)CCCN1C(=O)NC2(CCCC2)C1=O | 1.01%
CCCCNC(=O)C[C@@H]1C(=O)N(CCc2ccc(Cl)cc2)C2=CCCC[C@]21C(=O)OCC | 1.96%
CCc1ccccc1N(CC(=O)NCCSCc1ccco1)S(C)(=O)=O | -1.22%
CN(C)/C=C(/C(=O)c1ccc(Cl)cc1)S(=O)(=O)c1ccccc1 | 11.6% (active)
Cc1cc(NC(=O)CN2C(=O)NC(CC(C)C)C2=O)no1 (stereo not given) | 10.2% (active)
CCC(C)(C)c1ccc(Oc2ccc(NC(=O)COC(=O)C3=COCCO3)cc2)cc1 | 10.1% (active)
O=C1c2ccccc2C(O)N1Cc1ccccc1Cl (stereo not given) | -1.89%
O=C(CN1CCC(NC(=O)NCc2ccccc2)CC1)Nc1ccc2c(c1)OCCO2 | -0.43%
O=C1/C(=C\c2ccsc2)NC(=S)N1c1ccccc1 | 9.99% (active)
O=C(NCCC1=CCCCC1)C1CCN(S(=O)(=O)c2ccc(Cl)s2)CC1 | -0.14%
O=C(CN1CCN(c2ccc(O)cc2)CC1)Nc1ccc(-c2ccccc2)cc1 | 5.1%
Cc1ccc(C)c(N2CCN(S(=O)(=O)c3c(C)[nH]c(C)c3C(=O)N3CCCC3)CC2)c1 | 17% (active)
Cc1ccccc1NC(=O)COC(=O)c1ccc(Sc2ncn[nH]2)c([N+](=O)[O-])c1 | -0.83%
COC(=O)c1ccccc1-n1cc(COC(=O)NCCc2ccccc2)nn1 | -14.2%
COc1ccc(CN2C(=O)N3Cc4cc(OC)ccc4C3CS2(=O)=O)cc1 (stereo not given) | 0.38%
O=S1(=O)c2ccc(Br)cc2OC[C@H](Cc2ccccc2)N1Cc1cn(Cc2ccccc2)nn1 | 10.2% (active)

Structure (SMILES) | inhibition
O=C(NCc1cccnc1)c1cc(C2CCCCN2C(=O)CCc2ccccc2)on1 (stereo not given) | 12.8% (active)
Cc1ccc(CSc2nnc(SCC(=O)NN=Cc3cc(Br)ccc3F)s2)cc1 | 1.18%
O=C(NC1CCC1)c1ccc(C#CC2CC2)cn1 | -0.59%
O=C(NC1CCCCN(Cc2ccc(Cl)cc2)C1=O)c1ccc(Br)cc1 (stereo not given) | 3.44%
CCC(c1ccc(NC(=O)OC(C)(C)C)cc1)c1cc(OC)cc(OC)c1 (stereo not given) | 1.5%
CC1(C)Cc2cccc(OCC(=O)Nc3nccs3)c2O1 | 0.31%
COC(=O)C12C=C3CC(c4ccccc4)=C3C(=O)N1Cc1[nH]c3ccccc3c1C2 (stereo not given) | -9.2%
C=C1C(C(C)C)N(C)C2=NC(c3ccccc3)CC(=O)N12 (stereo not given) | -2.56%
O=C(NC12CC3CC(CC(C3)C1)C2)N1CCCC(CO)C1 (stereo not given) | 11.5% (active)
C=CCN1C(=O)[C@@H](CC(=O)N2CCN(C(=O)OCC)CC2)[C@]2(C(=O)OCC)CCCCC/C=C/12 | -1.67%
CCOC(=O)[C@@]12CCC3=C1N(CCC3)C(=O)[C@H](CC(=O)N1CCN(C(=O)c3ccco3)CC1)C2 | -1.32%
O=C(NCCCN1CCCCCC1)C1CC(=O)N(C2CCCC2)C1 (stereo not given) | -1.08%
O=C(OC12CCCN(C1)/C(=C/c1ccccc1)C2)c1ccco1 (stereo not given) | 6.33%
CCCCCCCCNS(=O)(=O)/C=C/c1cc(C)ccc1CNC(=O)OC(C)(C)C | -1.88%
O=C(CCNC(=O)c1ccc(Br)cc1)Nc1cccc(S(=O)(=O)N2CCCCC2)c1 | -1.23%
COc1ccc2[nH]c3c(c2c1)CCN1C(=O)C(CC(=O)NCCc2ccccn2)C[C@H](C(=O)N2CCOCC2)[C@@]31C (stereo not given in full) | 0.01%
CCCc1ccc(OCC(O)CN2CCN(C(=O)OCC)CC2)cc1 (stereo not given) | 8.68%
C(=C\c1ccccc1)/CSc1nnc(-c2cccnc2)n1Cc1ccco1 | -1.89%
O=C(Nc1ccc(S(=O)(=O)N2CCOCC2)cc1)c1ccc2ncsc2c1 | -4.28%
COc1ccc(C(=O)c2c(C)c(CCC#N)n3ccccc23)c(OC)c1 | -3.69%
CCCCOCCCNC(=O)C[C@H]1C[C@@]2(C(=O)OC)C(=C[C@H](COCc3ccccc3)O[C@@H]2C)N(Cc2cccc3ccccc23)C1=O | 2.09%
C=CC[C@@H](CC(=O)NCCO)C(=O)N[C@H](C)COC(=O)[C@@H](CC=C)CC(=O)OC(C)(C)C | 9.97% (active)

Structure (SMILES) | inhibition
COc1ccc(S[C@]2(C(=O)N(C)C)CC(=O)N(c3ccc(OC)cc3)[C@@H]2c2ccc(OC)cc2)cc1 | 3.67%
COc1ccc(-n2c(SCC(=O)Nc3ccccc3-c3ccccc3)nnc2-c2cccnc2)cc1 | -0.54%
CN(CCc1ccccc1)C(=O)Cn1nc(-c2ccccc2)ccc1=O | 1.49%
N#Cc1ccc(OC[C@@H](O)CN2CCC(C(O)(c3ccccc3)c3ccccc3)CC2)c(F)c1 | 0.67%
CCOC(=O)Nc1ccc(NC(=O)OCC)cc1 | 11.8% (active)
COc1ccc(CC(N)c2csc(NC(=O)Nc3ccc(C(C)C)cc3)n2)cc1 (stereo not given) | 2.68%
C=CC[C@@H](CC(=O)N[C@@H](CO)Cc1ccccc1)C(=O)N[C@H](COC(=O)[C@H](CC=C)CC(=O)OC(C)(C)C)Cc1ccccc1 | 0.69%
COCCCN(C(=O)Cn1ncc2c(=O)oc3ccc(C)cc3c21)C(C)c1ccncc1 (stereo not given) | 2.83%
O=C(CN1CCCCC1)Nc1ccccc1C(=O)NC1CC1 | 3.56%
C=CCN(c1ccc(C(N)=O)cc1)S(C)(=O)=O | 2.1%
Cc1ccccc1CS(=O)(=O)Cc1ccc(C(=O)Nc2ccc(Cl)cc2)o1 | -2.55%
CCCC[C@H]1C2CC(OC(=O)NCc3ccccc3)C(C2)[C@H]2CCCCN21 (stereo not given in full) | -1.64%
COC(=O)C[C@@H]1CC[C@@H]2[C@H](COc3ccc(NC(=O)c4cccc(F)c4)cc3C(=O)N2C)O1 | 12.8% (active)
CCn1c(SCC(=O)N2CCCC2=O)nc2ccccc21 | 3.16%
O=C1NC2(CCCCC2)N=C1c1ccccc1 | 10.4% (active)
CC1(C)CC(=O)C=C(NCCCNC2CCCCC2)C1 | 2.3%
CCCCCN1CCCCC(NC(=O)C(C)CCC)C1=O (stereo not given) | 0.76%
Cc1cc(C)cc(NC(=O)N2CCC(N(C)CCC(C)C)CC2)c1 | 3.12%
O=C1CC[C@@H](COc2ccc3[nH]cc(-c4ccccc4)c3c2-c2ccccc2)N1 | -12.8%
